Tests used:
[1] = target: POU1 (OCT1 POU domain) (human, UniProt P14859 260-458); assay: EMSA-SELEX-seq; no BOB1; 20 mM Tris-HCl pH 7.6, 140 mM NaCl, 10% glycerol, 0.5 mM EDTA, 0.05% Triton X-100, 0.1 mg/mL BSA, 0.1 mg/mL poly(dI-dC), 5 mM DTT, room temperature, 20 min; high values mean tight binding; conditions: protein: recombinant; dsDNA, one strand shown
Summary of the method: (§1)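 Binding preference is reported as the percentage of sequenced 8-mers that match a motif pattern. Tagged POU-domain proteins were made in E. coli BL21, purified under denaturing conditions and renatured. A 30 ng portion was combined with 300 ng of a PCR-amplified double-stranded random 35-nt library, with or without 28 ng coactivator protein, in 20 μL Tris–HCl pH 7.6 binding buffer for 20 min at RT. Complex bands were excised from native 6% PAGE, eluted and PCR-amplified over four rounds before Illumina sequencing.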

[2] = target: T1, POU2 (OCT2 POU domain) (human, UniProt P09086 175-386); assay: as above; conditions: protein: recombinant; dsDNA, one strand shown
T1 sequence: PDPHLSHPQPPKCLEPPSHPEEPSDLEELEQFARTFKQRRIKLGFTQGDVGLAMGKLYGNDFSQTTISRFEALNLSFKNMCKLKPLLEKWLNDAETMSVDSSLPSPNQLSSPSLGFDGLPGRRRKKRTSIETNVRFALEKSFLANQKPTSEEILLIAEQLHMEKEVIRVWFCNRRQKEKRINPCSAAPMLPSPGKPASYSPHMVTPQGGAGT
Summary of the method: as §1

[3] = target: POU1 (OCT1 POU domain);BOB1 (OBF1, OCA-B) (human;human, UniProt P14859;Q16633 260-458;1-256, |); assay: EMSA-SELEX-seq; with BOB1 (ternary complex band); 20 mM Tris-HCl pH 7.6, 140 mM NaCl, 10% glycerol, 0.5 mM EDTA, 0.05% Triton X-100, 0.1 mg/mL BSA, 0.1 mg/mL poly(dI-dC), 5 mM DTT, room temperature, 20 min; high values mean tight binding; conditions: protein: recombinant;recombinant; copies: 1;1; dsDNA, one strand shown
Summary of the method: as §1

[4] = target: T2, POU2 (OCT2 POU domain);BOB1 (OBF1, OCA-B) (human;human, UniProt P09086;Q16633 175-386;1-256, |); assay: as above; conditions: protein: recombinant;recombinant; copies: 1;1; dsDNA, one strand shown
T2 sequence 1: T1 sequence
T2 sequence 2: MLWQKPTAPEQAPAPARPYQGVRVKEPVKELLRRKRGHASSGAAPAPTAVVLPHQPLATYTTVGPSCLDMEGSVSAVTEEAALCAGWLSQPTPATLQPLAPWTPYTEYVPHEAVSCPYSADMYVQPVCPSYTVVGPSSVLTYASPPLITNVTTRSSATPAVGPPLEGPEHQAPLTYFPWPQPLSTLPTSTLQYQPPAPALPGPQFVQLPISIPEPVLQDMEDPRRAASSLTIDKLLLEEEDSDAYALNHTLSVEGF
Summary of the method: as §1

Chain of POU1 (OCT1 POU domain) (P14859 260-458): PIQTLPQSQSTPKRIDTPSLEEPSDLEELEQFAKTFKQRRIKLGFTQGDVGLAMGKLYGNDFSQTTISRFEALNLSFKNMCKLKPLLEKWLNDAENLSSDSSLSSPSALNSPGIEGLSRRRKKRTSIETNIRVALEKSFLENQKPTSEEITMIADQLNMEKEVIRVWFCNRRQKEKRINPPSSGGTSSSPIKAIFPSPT

Sequence | binding signal [1] | binding signal [2] | binding signal [3] | binding signal [4]
ACCTTAAA | 0.021 % of ANNNNAAN 8-mers | 0.023 % of ANNNNAAN 8-mers | 0.0375 % of ANNNNAAN 8-mers | 0.0173 % of ANNNNAAN 8-mers
ATATGAAG | 0.0545 % of ANNNNAAN 8-mers | 0.0823 % of ANNNNAAN 8-mers | 0.0691 % of ANNNNAAN 8-mers | 0.0735 % of ANNNNAAN 8-mers
ACGAAAAG | 0.032 % of ANNNNAAN 8-mers | 0.0368 % of ANNNNAAN 8-mers | 0.046 % of ANNNNAAN 8-mers | 0.0413 % of ANNNNAAN 8-mers
ATCCTAAC | 0.0172 % of ANNNNAAN 8-mers | 0.0299 % of ANNNNAAN 8-mers | 0.023 % of ANNNNAAN 8-mers | 0.0355 % of ANNNNAAN 8-mers
ACCGAAAG | 0.0137 % of ANNNNAAN 8-mers | 0.0144 % of ANNNNAAN 8-mers | 0.0164 % of ANNNNAAN 8-mers | 0.0149 % of ANNNNAAN 8-mers
ACACTAAT | 0.0568 % of ANNNNAAN 8-mers | 0.0811 % of ANNNNAAN 8-mers | 0.0316 % of ANNNNAAN 8-mers | 0.0438 % of ANNNNAAN 8-mers
AGGAGAAG | 0.045 % of ANNNNAAN 8-mers | 0.0472 % of ANNNNAAN 8-mers | 0.0507 % of ANNNNAAN 8-mers | 0.0438 % of ANNNNAAN 8-mers
AGGTCAAA | 0.0587 % of ANNNNAAN 8-mers | 0.0403 % of ANNNNAAN 8-mers | 0.0632 % of ANNNNAAN 8-mers | 0.0421 % of ANNNNAAN 8-mers
AGAAAAAA | 0.0767 % of ANNNNAAN 8-mers | 0.0857 % of ANNNNAAN 8-mers | 0.0812 % of ANNNNAAN 8-mers | 0.0561 % of ANNNNAAN 8-mers
ATAGGAAA | 0.131 % of ANNNNAAN 8-mers | 0.112 % of ANNNNAAN 8-mers | 0.213 % of ANNNNAAN 8-mers | 0.146 % of ANNNNAAN 8-mers
ACATAAAC | 0.087 % of ANNNNAAN 8-mers | 0.106 % of ANNNNAAN 8-mers | 0.0652 % of ANNNNAAN 8-mers | 0.0751 % of ANNNNAAN 8-mers
ATTGCAAC | 0.0256 % of ANNNNAAN 8-mers | 0.0178 % of ANNNNAAN 8-mers | 0.0195 % of ANNNNAAN 8-mers | 0.0272 % of ANNNNAAN 8-mers
AAATGAAA | 0.15 % of ANNNNAAN 8-mers | 0.133 % of ANNNNAAN 8-mers | 0.21 % of ANNNNAAN 8-mers | 0.147 % of ANNNNAAN 8-mers
ACAGAAAA | 0.0389 % of ANNNNAAN 8-mers | 0.0472 % of ANNNNAAN 8-mers | 0.0472 % of ANNNNAAN 8-mers | 0.0322 % of ANNNNAAN 8-mers
AGGTGAAC | 0.021 % of ANNNNAAN 8-mers | 0.0259 % of ANNNNAAN 8-mers | 0.0222 % of ANNNNAAN 8-mers | 0.0264 % of ANNNNAAN 8-mers
